# NPC1 promoter act = activators of NPC1 promoter | Huh7 NPC1 promoter luciferase reporter, 24 h | Potency, µM (doses to about 9.22 µM), for inactives: at the highest dose activation, hits mostly activators | actives 2.4% (n = 320,000); note: % of control where 0% means no effect; nearly all actives have a fitted effect of over 60% in size
#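 Stably transfected Huh7 (NPC1 promoter→luciferase), 1500 cells/well in Opti-MEM + 10% FBS, 2 h settle, then compound 24 h at 37 °C. Luminescence after 10 min with Amplite reagent.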
# FLuc counter = inhibits or activates purified firefly luciferase, miR-21 counter-screen; AID 588342; Potency, µM (titrated, usually from 57.5 µM), for the others: at the highest dose activity change, negative = inhibition, actives largely listed as inhibitors; P08659; purified FLuc, Km substrates, luminescence inhibition; actives 6.9% (n = 360,000);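 note: plate controls were vehicle for no effect and reference inhibitor for full effect; nearly all actives have a fitted effect of over 55% in size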
# Target sequence (P08659 whole entry, looked up): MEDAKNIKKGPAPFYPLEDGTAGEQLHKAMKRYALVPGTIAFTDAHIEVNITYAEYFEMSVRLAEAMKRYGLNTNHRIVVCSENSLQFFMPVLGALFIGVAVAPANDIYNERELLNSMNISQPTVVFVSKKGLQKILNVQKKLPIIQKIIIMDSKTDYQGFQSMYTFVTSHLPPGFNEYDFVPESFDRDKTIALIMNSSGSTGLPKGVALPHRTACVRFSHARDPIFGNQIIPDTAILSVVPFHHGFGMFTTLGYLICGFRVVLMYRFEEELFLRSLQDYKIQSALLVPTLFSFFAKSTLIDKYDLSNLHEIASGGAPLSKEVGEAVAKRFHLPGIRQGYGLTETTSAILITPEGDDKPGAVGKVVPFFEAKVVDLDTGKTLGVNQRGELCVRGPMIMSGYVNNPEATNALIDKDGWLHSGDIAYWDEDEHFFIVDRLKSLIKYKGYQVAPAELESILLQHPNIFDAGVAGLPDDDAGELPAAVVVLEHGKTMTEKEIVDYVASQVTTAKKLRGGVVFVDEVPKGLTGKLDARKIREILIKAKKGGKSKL
#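 Biochemical qHTS of compounds, final roughly 60 µM downward over six points, against 10 nM purified firefly luciferase using Km concentrations of substrates (10 uM D-luciferin, 10 uM ATP) in Tris acetate pH 7.5 buffer; luminescence output.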
# KinaseGlo FLuc = counter-screen: inhibitors of Kinase-Glo firefly luciferase; actives 0.28% (n = 200,000); Q27757; Potency, µM (doses to about 38.3 µM), for the others: top-dose activity change, negative = inhibition, usual class: inhibitors; Kinase-Glo luciferase, ATP luminescence, 8 min; note: % is set by controls: 0 for no effect and ±100 for the full control effect; nearly all actives have a fitted effect of over 60% in size
#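 Inhibition of Kinase-Glo luciferase light generation was assessed at 10 uM ATP in pH 7.2 imidazole buffer, with luminescence measured after eight minutes at ambient temperature.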
# SMN2 splice enh = enhancers of SMN2 splice variant expression; AID 1458; HEK293 SMN2-luciferase splicing reporter, luminescence, 30-36 h; Potency, µM (top dose mostly 46.1 µM), for the others: at the highest dose activity change, positive = activation, hits mostly activators; actives 2.8% (n = 210,000); note: % of control where 0% means no effect; nearly all actives have a fitted effect of over 55% in size
#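 HEK293 cells carry an SMN2 minigene-luciferase reporter in which exon 7 inclusion puts luciferase in frame. Cells were seeded at 2000 cells/well, attached for 10-12 hours, then exposed to compounds for 30-36 hours at 37C before ONE-Glo luminescence.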
# ELG1 genotox = induces genotoxicity in HEK293T cells with luciferase-tagged ELG1; HEK293T ELG1-luciferase reporter, luminescence, 16 h; Potency, µM (top dose mostly 46 µM), inactives show top-dose activity change, positive = activation, usual class: activators; actives 1.3% (n = 330,000); note: % of control where 0% means no effect; nearly all actives have a fitted effect of over 60% in size
#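 After overnight (16 hr) compound treatment at 37 °C, ELG1-luciferase HEK293T cells were lysed with ONE-Glo; luminescence quantified 30 min later at room temperature.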
# Rab9 prom act = activates the Rab9 promoter | Potency, µM (highest dose often 9.22 µM), without a hit: at the top dose activation, negative = inhibition, actives largely listed as activators | Huh7 Rab9 promoter-luciferase reporter, luminescence, 24 h | actives 2.8% (n = 320,000); note: % of control where 0% means no effect; nearly all actives have a fitted effect of over 60% in size
#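 Luminescence from Amplite-detected luciferase (10 minutes, ambient) reports Rab9 promoter activation. Before that, stable Rab9-luciferase Huh7 cells (1500/well, reduced-serum OP-MEM I plus 10% FBS) were exposed to compound for 24 hours at 37C.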
# The depositor's hits bear a star; ? = inconclusive; . = no result given; [ ] = another dose, or the depositor's remark. Compounds with a hit are over-represented: about 7.5% of the library has one in this group of screens. Calls come from the whole dose curve; as a rule, active = well fitted curve in the direction sought with a large enough effect; inconclusive = small, poorly fitted or top-dose-only effect, or another doubt; inactive = no such curve, though single readings can be large; an effect the other way counts as inactive or inconclusive. Potency is the fitted concentration of half-maximal effect.
SMILES,NPC1 promoter act,FLuc counter,KinaseGlo FLuc,SMN2 splice enh,ELG1 genotox,Rab9 prom act
CCOc1ccc(NC(=O)c2oc3ccccc3c2NC(=O)c2ccc(OC)cc2OC)cc1,.,6.4%,.,1.7%,.,.
FC(F)Oc1ccc(C2N=C(c3ccccc3)NO2)cc1 (stereo not drawn),2.82µM*,4.78µM*,.,.,?,1.58µM*
Cn1nccc1C(=O)Nc1sc2c(c1C(N)=O)CCCC2,25.2%,9.53µM*,-1.5%,5.0%,?,?
O=C1Nc2ccccc2S/C1=C/Nc1cccc(Cl)c1,?,8.49µM*,-8.9%,-3.0%,?,4.47µM*
O=C(CN1CCN(Cc2ccc(Cl)cc2)CC1)N/N=C/C=C/c1ccccc1[N+](=O)[O-],-3.4%,2.9%,1.0%,-51.4%,-2.9%,-12.3%
Cc1ccc(C)c(N2CCN(C(=O)CN3C(=O)COc4ccc(S(=O)(=O)N5CCOCC5)cc43)CC2)c1,.,0.7%,.,-13.5%,.,.
CC(=O)N(c1nnc(-c2cccc(C)c2)s1)C1CCCC1,?,23.9µM*,.,.,23.1%,?
O=C(c1ccc2nc(Cc3ccccc3F)oc2c1)N1CCCC1,2.82µM*,9.53µM*,.,.,10.3µM*,1.26µM*
Nc1nc2ccccc2n1/N=C/c1ccc(-c2ccccc2)o1,?,?,-2.8%,27.1%,?,3.98µM*
COC(=O)[C@H](Cc1ccccc1)NC(=O)N1CCN(c2ccc(F)cc2)CC1,-2.5%,-2.0%,.,.,-5.0%,-1.4%
COc1cc(/C=C(/C#N)c2nc3ccccc3[nH]2)ccc1OCC(=O)Nc1ccccc1C,-3.5%,4.3%,-8.9%,-9.8%,?,-5.4%
CC(=O)c1ccc(NC(=O)CCn2nc(C)c(S(=O)(=O)N3CCC(C)CC3)c2C)cc1,.,-2.1%,.,.,.,.
Cc1cc(C(=O)CSc2nc(N)cc(N)n2)c(C)n1-c1cccc(F)c1,2.7%,23.9µM*,-1.0%,-37.2%,-2.0%,-4.6%
O=S(=O)(c1ccc(Cl)c(NC(=S)N/N=C/c2c(F)cccc2F)c1)N1CCOCC1,-3.9%,3.5%,.,.,2.1%,-4.9%
C(=N\Nc1nc2ccccc2s1)/c1ccc2c(c1)OCO2,3.98µM*,0.757µM*,-2.1%,1µM*,?,1.26µM*
COc1cccc(C(=O)COC(=O)CCC(=O)c2ccccc2)c1,-20.7%,-17.7%,.,.,1.6%,-3.0%
OCCCNCc1ccc(N(c2ccccc2)c2ccccc2)cc1,-4.8%,-0.5%,.,.,-1.8%,-8.0%
CCOc1ccc(N(CC(=O)Nc2ccc3c(c2)OCO3)S(=O)(=O)c2ccccc2)cc1,.,-7.3%,.,-20.9%,.,.
O=C(Nc1ccccc1)c1cn2ccccc2n1,0.316µM*,0.953µM*,.,.,?,0.199µM*
O=C(N/N=C/c1cccc(F)c1)c1csc2c1CCCC2,1µM*,4.78µM*,-0.7%,14.1µM*,?,1.26µM*
Cc1nonc1NC(=O)OC1CCCCC1,2.1%,4.8%,-6.5%,?,-2.9%,-2.3%
Cc1ccc(F)cc1NC(=O)c1c(-c2ccccc2)noc1C,0.1%,1.0%,-0.9%,-21.4%,-3.3%,0.9%
CC(C)(C)c1ccc(NC(=O)c2c(F)cccc2Cl)cc1,12.1%,16.9µM*,.,.,6.9%,?
CCCc1cc(C(=O)Nc2nnc(C)s2)cs1,?,9.53µM*,-5.8%,?,?,3.55µM*
Cc1ccc(C2=N/C(=C\N3CCCCC3)C(=O)O2)cc1,2.24µM*,5.36µM*,-0.4%,?,4.11µM*,1.12µM*
SMILES,NPC1 promoter act,FLuc counter,KinaseGlo FLuc,SMN2 splice enh,ELG1 genotox,Rab9 prom act
CCN(CC)CCn1c2c(c(SCC(=O)Nc3cccc4ccccc34)nc1=O)CCCC2,-2.7%,-0.1%,.,.,-7.1%,2.7%
CCOC(=O)C1(CC2CCCCO2)CCN(S(=O)(=O)c2c(C)nn(C)c2C)CC1 (stereo not drawn),-2.9%,-0.6%,-0.6%,.,0.1%,-5.0%
Cc1csc2c(N3CCN(S(=O)(=O)c4ccc(Cl)cc4)CC3)ncnc12,-2.4%,1.3%,.,.,-0.6%,-5.6%
COc1cc(C2C=C(c3cccs3)Nc3ncnn32)cc(OC)c1OC (stereo not drawn),-14.8%,1.6%,2.9%,-28.3%,-10.3%,-24.9%
COc1ccc(N2CCN(c3nc4ccccn4c(=O)c3/C=C(\C#N)S(=O)(=O)c3ccccc3)CC2)cc1,0.4%,1.1%,.,.,2.6%,0.3%
Oc1ccc(-c2nc3ccccn3c2Nc2ccc3c(c2)OCCO3)cc1,.,19µM*,.,40.7%,.,.
O=C(CNC(=O)c1ccc(Br)cc1)c1ccccc1,2.82µM*,4.78µM*,.,.,?,2µM*
O=C(Nc1ccccc1C(=O)N/N=C/c1ccncc1)c1ccccc1,?,1.9µM*,1.78µM*,.,-13.9%,?
Cc1ccc(Nc2nc(/N=C/N(C)C)n[nH]2)cc1C,?,23.9µM*,-2.5%,?,5.6%,?
CC(C)CCNC(=S)Nc1ccc(Br)cc1,15.1%,21.3µM*,4.7%,21.6%,2.1%,20.5%
O=C(NCCc1ccc(Cl)cc1)c1cc(-c2ccc(Cl)cc2)n[nH]1,.,0.6%,.,.,.,.
O=C(NC1CCCCC1)c1ccc(CSc2nc3cccnc3n2Cc2ccccc2F)cc1,.,-16.4%,.,.,.,.
O=C(c1csnn1)N1CCC2(CC1)CN(Cc1cc(C(F)(F)F)cc(C(F)(F)F)c1)C2,.,.,0.5%,-4.0%,.,.
COCCNC(=O)c1ccc(C)cc1C,-0.4%,-0.7%,3.4%,5.1%,0.4%,-8.1%
COc1cc(/C=C2\SC(=S)N(NS(=O)(=O)c3ccc(C)cc3)C2=O)ccc1O,-2.9%,21.3µM*,.,.,0.2%,-9.6%
CN(C)/C=N/c1ncc(C(=O)c2ccc3ccccc3c2)s1,23.3%,23.9µM*,0.2%,-28.5%,3.0%,?
O=C(Nc1ccc2oc(-c3ccccc3F)nc2c1)c1ccccc1Cl,.,3.38µM*,.,14.1µM*,.,.
COC(=O)C1=C(C)NC2=C(C(=O)c3ccccc32)C1c1cccc(OC)c1 (stereo not drawn),-0.9%,-3.0%,.,.,3.9%,14.0%
Cc1cc(=O)oc2cc(NC(=O)c3cccc(S(=O)(=O)N(C)C)c3)ccc12,1.26µM*,?,.,.,?,0.891µM*
Cc1cc(-c2n[nH]c(=S)o2)c(C)n1-c1ccccc1,?,3.01µM*,-2.1%,7.08µM*,?,2.51µM*
O=C(/C=C\NCC(=O)c1ccccc1)c1ccc2ccccc2c1,17.1%,26.9µM*,.,.,10.1%,15.8%
CCOc1ccc(C(=O)Cn2c(=O)n3nc(CCn4nc(C)cc4C)nc3c3cc(OC)c(OC)cc32)cc1,.,-3.1%,.,.,.,.
CCn1c(Cc2ccc(OC)cc2)nc2ccccc21,1.3%,4.2%,.,.,-6.7%,-1.0%
O=C(NCCOC(=O)C1COc2ccccc2O1)c1cccnc1 (stereo not drawn),-4.1%,-0.4%,-0.8%,-7.0%,-0.5%,4.6%

# Compound activity (PubChem)
